# PAX8 inh HTS = lowers PAX8-driven luciferase in RMG-I cells; inhibition, % at 12.6 µM; 360,000 compounds, 1.2% hits; RMG-I TPO-luciferase reporter, SteadyGlo, 24 h;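 active means mean replicate inhibition at least 60% with every replicate also reaching 60%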;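 further: luciferase light reporting Pax8 driven TPO promoter activity; plate controls were median of neutral control wells for no effect and mitoxantrone controls for full effect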
# HIF-2a block = inhibitors of HIF-2a | 786-0 RCC cells HIF-2a reporter, luciferase luminescence, overnight | inhibition, % at 18.8 µM | 360,000 compounds, 0.72% hits;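 active means inhibition of the luminescence signal of 40% or more relative to plate controls, in a single-dose primary screen at 18.75 µM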
# KKLEB cytotox = counter-screen for CF NF-kB inhibitors: cytotoxicity; KKLEB CF airway cells viability, ATPlite luminescence, overnight; hits give low values; cells stimulated with P. aeruginosa culture filtrate; activity change (cytotoxicity), % at 5 µM; 360,000 compounds, 0.36% hits;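 active means corrected activity change at or below -50% at 5 µM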
# CF NFkB block = blocks PAF-induced NF-kB reporter in cystic fibrosis cells; KKLEB NF-kB-GFP reporter, GFP fluorescence overnight; inhibition, % at 5 µM; 360,000 compounds, 0.86% hits; AID 588850;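 active means at least 50% inhibition at 5 µM, scaled per plate between neutral and stimulator controls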;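 further: PAF is a Pseudomonas aeruginosa culture filtrate used as stimulus; plate controls were PAF-stimulated DMSO wells for no effect and unstimulated DMSO wells for full effect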
# EWS-Fli block = EWS/Fli transcriptional activity inhibition. AID 651661. 350,000 compounds, 0.67% hits. A673 NR0B1-luciferase reporter, viability-normalised. inhibition, % at 12.6 µM;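 active means mean inhibition of at least 50% after viability correction, with every replicate also passing that limit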;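 further: firefly luciferase signal divided by Alamar Blue viability fluorescence both relative to DMSO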
# CF NFkB conf = CF NF-kB inhibition confirmation, single concentration. shares compounds with CF NFkB block. 1,300 compounds, 64% hits. inhibition, % at 5 µM. KKLEB CF airway cells, PAF-induced NF-kB-GFP fluorescence, overnight. AID 602472; in the data active means inhibition above about 40%;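 further: stimulus PAF is a Pseudomonas aeruginosa filtrate and not platelet activating factor; plate controls were DMSO wells with stimulus for no effect and unstimulated DMSO wells for full effect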
# Numbers without * were called inactive; i = inactive; · = not tested or not shown; ! = not confirmed by another sample. Only some compounds are listed: those with a hit (about 2.1% of all), similar ones and a draw of the others.
SMILES,PAX8 inh HTS,HIF-2a block,KKLEB cytotox,CF NFkB block,EWS-Fli block,CF NFkB conf
Cc1nnc(Sc2nc3ccccc3o2)c2ccccc12,·,-40,-35,55*,·,52*
Cc1ccc(S(=O)(=O)Nc2cccc3c2O[C@H](CN(C)Cc2ccc(Cl)c(Cl)c2)[C@H](C)CN([C@@H](C)CO)C3=O)cc1,5,·,·,·,-9,·
O=C(/C=C/c1ccccc1[N+](=O)[O-])N1CCOCC1,10,19,-44,70*,2,-2
COc1cc(C(=O)N/N=C/c2coc3ccc(Cl)cc3c2=O)ccc1O,-3,19,-15,61*,14,39
O=C1Cc2c([nH]c3ccc(Br)cc23)-c2ccccc2N1,·,i,-25,85*,-92,106*
Cc1ccc(CNc2ncnc3ccc(-c4ccoc4C)cc23)o1,-7,15,-5,74*,-10,97*
Cc1ccc(Oc2ncnc(N)c2[N+](=O)[O-])cc1,-3,14,-2,-7,4,·
COc1ccc(CN2C[C@H]3CCCN3c3cc(Br)ccc3S2(=O)=O)cc1,·,10,-6,53*,·,56*
Cc1nn(-c2nccs2)c2c1C(=O)CC(C)(C)C2Br (stereo not given),-14,9,2,51*,-13,61*
Cc1cccc(Nc2ncnc3ccc(Br)cc23)c1,9,28,-10,58*,3,72*
CCC(=O)O[C@]1(C(=O)CCl)[C@@H](C)C[C@H]2[C@@H]3CCC4=CC(=O)C=C[C@]4(C)[C@@]3(F)[C@@H](O)C[C@@]21C,-22,24,17,77*,5,18
COc1cc(NC(=O)c2csc(-c3ccncc3)n2)cc(C(=O)Nc2cccc(C(F)(F)F)c2)c1,33,-19,11,57*!,3,71*
COc1ccc(C#Cc2cnc3c(c2)C(=O)N([C@@H](C)CO)C[C@@H](C)[C@@H](CN(C)C(=O)Nc2cccc(OC)c2)O3)cc1,·,·,·,·,-11,·
CCOC(=O)C1CCN(c2cc3c(cc2NC(=O)c2ccccc2)n(C)c(=O)n3C)CC1,6,9,-13,12,·,·
CCOc1ccc2nc(SCC(=O)c3ccc(O)cc3O)sc2c1,-26,-63,0,58*,-12,45*
CCC(=O)N1CCC2(CC1)CN(C(C)=O)[C@H](CO)c1[nH]c3cc(OC)ccc3c12,·,·,·,·,-21,·
O=S(=O)(c1ccc(F)cc1)N1[C@@H]2CNC[C@H]1C2c1ccc(-c2cccc(F)c2)cc1 (stereo not given in full),-2,·,·,·,-6,·
COC(=O)C[C@H]1CC[C@@H]2[C@@H](COc3ccc(NC(=O)NCc4ccccc4)cc3C(=O)N2C)O1,8,·,·,·,-8,·
O=C(NC(=S)Nc1cccc2[nH]ncc12)c1ccccc1,-172,-222,9,62*,-46,21
CCCC#Cc1cnc2c(c1)C(=O)N([C@H](C)CO)C[C@H](C)[C@H](CN(C)C(=O)Nc1c(C)noc1C)O2,·,·,·,·,-36,·
CCOc1ccc(CNCCc2ccc(S(N)(=O)=O)cc2)cc1,4,6,16,-14,-2,·
C[C@H]1CN([C@@H](C)CO)C(=O)c2cc(NC(=O)Nc3cccc4ccccc34)ccc2O[C@@H]1CN(C)S(=O)(=O)c1ccc(F)cc1,10,·,·,·,0,·
Cc1ccc(C(=O)c2cnc3ccccc3c2-c2ccccc2)cc1,·,17,-17,70*,·,38
O=C(C#Cc1ccccc1)c1ccccc1,46,6,-28,99*,70*,44*
Cc1noc(C)c1S(=O)(=O)Nc1ccc2c(c1)C(=O)N([C@H](C)CO)C[C@@H](C)[C@@H](CN(C)Cc1ccc(Cl)c(Cl)c1)OCCCC[C@H](C)O2,28,·,·,·,2,·
SMILES,PAX8 inh HTS,HIF-2a block,KKLEB cytotox,CF NFkB block,EWS-Fli block,CF NFkB conf
O=C1NC(=S)N/C1=C/c1cccnc1,-55,12,-6,52*,5,46*
Cc1ccc(S(=O)(=O)Nc2ccc3c(c2)C(=O)N([C@H](C)CO)C[C@H](C)[C@H](CN(C)C)OCCCC[C@@H](C)O3)cc1,-17,·,·,·,-6,·
O=C1C(=Cc2ccc(Cl)cc2)Cc2ccccc21,-81,-197,·,·,-61,·
CCOC(=O)Cc1nnc2c(Nc3ccc(Cl)cc3)nc3nonc3n12,24,7,-21,51*,·,59*
CS(=O)(=O)Nc1ccc2c(c1)[C@@H]1C[C@H](CC(=O)NC3CCCCC3)O[C@@H](CO)[C@@H]1O2,-1,·,·,·,2,·
CN1c2ccc(-c3cccc(C#N)c3)cc2[C@H]2[C@H](CCN2C(=O)NC2CCCCC2)[C@H]1CO,-8,·,·,·,-2,·
COc1ccc2c3c(n(C)c2c1)[C@@H](CO)N(C(=O)C1CC1)CC31CCN(CC2CCCC2)CC1,-6,·,·,·,-2,·
O=C(O)C[C@H]1CC[C@H](NC(=O)Nc2ccccc2)[C@@H](CO)O1,-3,·,·,·,9,·
CC1(C)OC2CC3C4CC(F)C5=CC(=O)C=CC5(C)C4(F)C(O)CC3(C)C2(C(=O)CO)O1 (stereo not given),-12,14,40,75*,-8,21
C[C@@H]1CCCCO[C@@H](CN(C)Cc2ccc3c(c2)OCO3)[C@@H](C)CN([C@H](C)CO)C(=O)c2cc(NC(=O)Nc3ccc(C(F)(F)F)cc3)ccc2O1,35,·,·,·,-6,·
N#C[C@@H]1N[C@@H](CO)[C@@H]1c1ccc(C#Cc2ccc(F)cc2)cc1,-97,·,·,·,-34,·
CCOC(=O)N1CCN(CC(=O)Nc2ccc([N+](=O)[O-])cc2C(=O)Nc2ccccc2F)CC1,38,10,-6,67*,-4,26
COc1ccc(NC(=O)CSc2nc(C3CC3)nc3ccccc23)cc1,12,15,-18,53*,18,33
Cc1noc(C)c1S(=O)(=O)Nc1ccc2c(c1)C(=O)N([C@H](C)CO)C[C@@H](C)[C@@H](CN(C)S(=O)(=O)c1cccs1)OCCCC[C@@H](C)O2,2,·,·,·,3,·
CCCCCCCCCCCC(=O)c1c(O)cccc1O,·,8,-12,71*,4,41*
COc1ccc(NC(=O)Nc2nnc(-c3ccncc3)s2)cc1,-50,-174,-21,58*,-64,53*
O=[N+]([O-])c1ccc(NC(=S)NCCc2ccc(F)cc2)cc1,81*,-84,-48,50*,-6,66*
Clc1ccc(-c2csc3ncnc(N4CCc5ccccc5C4)c23)cc1,7,36,-12,55*,·,46*
O=C(NCC1CCCO1)c1c(O)c2cccc3c2n(c1=O)CCC3 (stereo not given),·,-29,1,-5,·,·
O=C(Nc1ccc(N2CCCCCC2)cc1)c1ccccc1Cl,-108,-297,-16,17,-34,·
COc1cccc(-c2cnc3c(c2)C(=O)N([C@@H](C)CO)C[C@@H](C)[C@@H](CN(C)CC2CC2)O3)c1,·,·,·,·,-2,·
